In all, about 420,000 compounds went through this assay and about 64,000 (15%) were called active. Roughly 27% stayed inconclusive and do not appear here. These entries were drawn from the full list. A number with no mark means an inactive call. Calls come from the whole dose curve; as a rule, active = well fitted inhibition curve with a large enough effect; inconclusive = small, poorly fitted or top-dose-only effect; inactive = flat fitted curve, though single readings scatter.
test: qHTS for Inhibitors of human tyrosyl-DNA phosphodiesterase 1 (TDP1): qHTS in cells in absence of CPT; conditions: DT40 Tdp1-/- hTDP1 cells, no CPT, ATP luminescence, 48 h; activity change, negative = growth inhibition: at 46.2 µM (top of the series); note: nearly all actives have a fitted effect of over 55% in size
Text: Human tyrosyl-DNA phosphodiesterase 1 (TDP1) is a novel repair gene, and we propose to use it as a new target for anticancer drug development. TDP1 is not an essential protein, but under treatment with topoisomerase I poison (camptothecin: CPT), TDP1 works as a critical factor for cell survival. To directly identify novel TDP1 inhibitors active in a cellular environment, we have knocked-out the Tdp1 gene in chicken DT40 cells (Tdp1-/-) and generated a complemented counterpart cells that contains a stable transfection of the human TDP1 gene (Tdp1-/-;hTDP1 cells). For the primary screen, Tdp1-/-;hTDP1 cells will be exposed to small molecules in the presence or absence of CPT, and their growth kinetics will be evaluated after 48 hours by measuring ATP activity. […] The hit compounds will then be evaluated in the presence or absence of CPT using Tdp1-/- cells. […] In tertiary assays, biochemical gel-based assays will be used to assess whether the hit compounds specifically target TDP1.
To this end, we have screened this cell line against the MLSMR in two primary screens. In one screen we add CPT and in the other we screen in the absence of CPT; this AID represents the screen where CPT was absent.
NIH Chemical Genomics Center [NCGC]
NIH Molecular Libraries Probe Centers Network [MLPCN]
Assay Submitter (PI): Yves Pommier, NCI
DT40-hTDP1 cells without 20 nM Camptothecin (add 20 microL of DMSO in 1 L of cell culture medium) were dispensed at 400 cells/5microL/well in tissue culture treated 1536-well white wall/solid bottom assay plates (Greiner Bio-One North America, NC, U.S.A.) using a Multidrop Combi 8 channel dispenser (Thermo Fisher, Waltham, MA, USA). 23 nL compounds and controls were transferred using the pin tool (Kalypsys, San Diego, CA, USA) to the assay plates. The assay plates were then incubated at 37 masculineC for a minimum 48 hr. Three microL of Cell Titer Glo solution was added to the plates and incubated at RT in dark for 30 min. Luminescence was read using ViewLux (Perkin Elmer) with 1 sec exposure slow speed, high gain and 2x binning.
% is set by controls: 0 for no effect and ±100 for the full control effect; potency is the fitted concentration of half-maximal effect.

In order of falling “activity change, negative = growth inhibition” value:
1. COc1cccc(NC(=O)N2C3CCCC2CC(NC(C)=O)C3)c1 (centres undefined)  22.8%
2. CSc1nnc(SCc2nc3sc(C(=O)O)c(C)c3c(=O)[nH]2)s1  12.7%
3. CCOCCOCCC(C(=O)O)P(=O)(c1ccccc1)c1ccccc1 (centres undefined)  9.02%
4. O=C(NCc1cccnc1)c1ccccc1NC(=O)c1c(F)cccc1F  8.82%
5. c1ccc(-c2[nH]ncc2-c2nc3ccccc3[nH]2)cc1  6.23%
6. COc1cccc(NC(=O)CN(C)CC(=O)c2c(N)n(Cc3ccccc3)c(=O)n(C)c2=O)c1  5.98%
7. COc1ccc(CCNC(=O)COC(=O)c2ncc(Cl)c(Cl)c2Cl)cc1OC  3.75%
8. CCN1CCN(C(=O)CN(C)S(=O)(=O)c2ccc(OC)cc2)CC1  3.64%
9. COc1ccc(CCNC(=O)COC(=O)c2ccc[nH]c2=O)cc1  2.84%
10. CCN(CC(=O)Nc1c(F)cccc1F)C(=O)c1cnc(C)cn1  2.58%
11. Cc1ccccc1Nc1nc(N)nc(CSc2nnc3ccccn23)n1  2.48%
12. O=C(COC(=O)c1cccc(Cl)c1Cl)NC1CCCCCC1  1.05%
13. CCN(C(=O)COC(=O)c1cc(S(=O)(=O)N2CCc3ccccc32)ccc1OC)C1CCS(=O)(=O)C1 (centres undefined)  0.801%
14. COc1ccc(CCNc2nc(C)cc(C)n2)cc1OC  0.652%
15. CN(C)c1ccc2c(=O)[nH][nH]c(=O)c2c1  0.253%
16. COc1ccc2c(c1OC)C(=O)N(c1ncn[nH]1)C2  -0.222%
17. CCCC(=O)N1CCC1(C)C(=O)NS(=O)(=O)c1ccc(Cl)cc1 (centres undefined)  -1.28%
18. Cc1ccc(S(=O)(=O)N2CCc3cc(C(=O)Nc4ccc(Cl)cc4C)ccc32)cc1  -2.76%
19. CC1CCC2(CC1)NC(=O)N(CC(=O)c1cccn1C)C2=O (centres undefined)  -2.88%
20. COc1ccc(-n2c(-c3ccc(Cl)cc3)n[nH]c2=S)c(OC)c1  -3.08%
21. O=C(NCc1nnc(SCC(=O)N2CCC(Cc3ccccc3)CC2)o1)c1ccco1  -3.4%
22. CS(=O)(=O)N1CCc2cc(C(=O)Nc3ccccc3)ccc21  -3.41%
23. COc1ccccc1OCCC(=O)OCC(=O)NC(=O)NC(C)(C)C  -3.43%
24. COc1ccccc1C(=O)Nc1ccnn1C1CCN(Cc2cnn(C)c2)CC1  -3.57%
25. NS(=O)(=O)c1cccc(NC(=O)COC(=O)/C=C/c2ccco2)c1  -3.67%
26. Cc1nnc(NC(=O)/C=C/c2ccco2)s1  -3.69%
27. CCCN1C2CCCC1CC(NC(=O)c1cccc(OC)c1)C2 (centres undefined)  -4.33%
28. O=C(Nc1cccc(NC(=O)c2ccc(Br)cc2)c1)c1ccccc1  -5.64%
29. CC/C(O)=N\S(=O)(=O)c1ccc(N=NN(C)C)cc1  -6.75%
30. N#C/C(=C\N1CCOCC1)S(=O)(=O)c1ccc(Cl)cc1  -7.62%
31. Nc1ccc2c(c1)C(=Cc1cccnc1)c1ccccc1-2  -8.08%
32. COCCN1C(=O)N[C@@H](c2ccccc2)C(C(=O)OC)=C1C  -8.68%
33. COc1ccc(-c2cc(C(F)(F)F)nc(NCc3cccnc3)n2)cc1  -9.36%
34. COc1cccc(NC(=O)C2CCN(c3cc(C)nc4c(-c5ccc(Cl)cc5)c(C)nn34)CC2)c1  -9.69%
35. CC1COC2C(O1)N(S(C)(=O)=O)CCN2S(C)(=O)=O (centres undefined)  -9.7%
36. COc1ccc(NC(=O)COC(=O)CNC(=O)C2CCCCC2)cc1  -12%
37. CCCc1cc(=O)[nH]c(SCc2cc(=O)oc3c(C)c(C)ccc23)n1  -12.2%
38. Cn1c(CCNS(=O)(=O)c2ccc(F)cc2)nnc1SCc1cccnc1  -12.9%
39. CC1(C)CC(=O)C(CC(=O)N2CCC(Cc3ccccc3)CC2)C(=O)C1  -13.8%
40. COc1ccc(-c2c(C)nn3c(N4CCC(C(=O)NCCC(C)C)CC4)cc(C)nc23)cc1OC  -14.3%
41. CCc1ccccc1NC(=O)CSc1nnc(CCNC(=O)OC(C)(C)C)o1  -14.5%
42. CC(C)CN(C(=O)CSc1nncn1C)C1CCS(=O)(=O)C1 (centres undefined)  -14.8%
43. CCN1C(=O)N[C@@H](c2ccccc2)C(C(=O)OC)=C1C  -14.8%
44. Cc1cc(NC(=O)Nc2ccc(Cl)cc2)n(-c2ccccc2)n1  -14.9%
45. Cc1cc(C)c(-c2c(O)c3ccccc3n(C)c2=O)c(C)c1  -15.9%
46. Cc1ccc(S(=O)(=O)NC[C@H]2O[C@@H](n3cnc4c(N)ncnc43)[C@H](O)[C@@H]2O)s1  -16.2%
47. O=S(=O)(Nc1ccccc1N1CCOCC1)c1ccc(Cl)s1  -17.2%
48. O=C(NNS(=O)(=O)c1ccccc1C(F)(F)F)c1cc2ncc(C(F)(F)F)cc2s1  -18.1%
49. CCOC(=O)C1CCN(C(=O)Nc2ccc(C)c(Cl)c2)CC1  -18.4%
50. Cc1cccc(Oc2c([N+](=O)[O-])c(=O)n(C)c3ccccc23)c1  -20.7%
51. CCOc1ccc(-n2cnnn2)cc1S(=O)(=O)N1CCC(C)CC1C (centres undefined)  -22.2%
52. O=C(CN(Cc1ccccc1)C(=O)c1ccc2c(c1)OCCO2)NCc1ccc2c(c1)OCO2  -23.2%
53. COc1ccc(OC)c(NC(=O)c2ccc3c(c2)CCN3S(C)(=O)=O)c1  -24.1%
54. COc1cccc(NC(=O)COC(=O)/C=C/c2ccco2)c1  -27%
55. CCC(=O)Nc1ccc2nn(-c3ccc(F)cc3)nc2c1  -27.6%

In the case of COc1cc2c(=O)n(C)c3ccccc3c2cc1OC, the Potency is reported as 11.6 µM (active).
In the case of COc1ccc(CCNc2nc(-c3ccc(Cl)cc3)cc(C(F)(F)F)n2)cc1OC, the Potency is reported as 25.9 µM (active).
For COc1ccc(CCNc2cc(C)nc3c(-c4ccc(Cl)cc4)c(C)nn23)cc1OC, the Potency was 18.4 µM (active).
In the case of COc1ccc(CNc2nc(-c3ccc(Cl)cc3)cc(C(F)(F)F)n2)cc1, the Potency is reported as 18.4 µM (active).
With CCCN1C(=O)C(NC(C)=O)c2cc(OC)ccc21 (centres undefined) the Potency was 18.4 µM (active).
For COc1ccc(N(C)C(=O)CCS(=O)(=O)c2cccc3nsnc23)cc1, the Potency was “inactive”.
In the case of Cc1ccc(NC(=O)Nc2cc(-c3ccccc3)nn2C)cc1Cl, the Potency is reported as 20.6 µM (active).
In the case of O=C(CN1CCOc2ccccc21)N1CCC(Cc2ccccc2)CC1, the Potency is reported as 11.6 µM (active).
With Cc1ccc(-n2nc3ccc(NC(=O)/C=C/c4ccco4)cc3n2)cc1C the Potency was 18.4 µM (active).
In the case of O=C(/C=C/c1ccco1)Nc1cccc(-c2nc3ccccc3[nH]2)c1, the Potency is reported as 23.1 µM (active).
With O=C(Nc1cccc(-c2nc3ccccc3[nH]2)c1)c1ccc(C(=O)Nc2cccc(-c3nc4ccccc4[nH]3)c2)cc1 the Potency was 18.4 µM (active).
For COC(=O)C1=C(C)N(Cc2ccccc2)C(=NCCCOC(C)C)N[C@H]1c1ccccc1, the Potency was 10.3 µM (active).
For COc1ccc(S(=O)(=O)N2CCc3ccccc32)cc1C(=O)Nc1cc(S(C)(=O)=O)ccc1Cl, the Potency was 4.61 µM (active).
With O=C(Nc1cc(C(F)(F)F)ccc1Cl)c1ccc2c(c1)CCN2S(=O)(=O)c1ccccc1 the Potency was 11.6 µM (active).

From PubChem BioAssay AID686978 (National Center for Advancing Translational Sciences (NCATS), 2013)
